From PubChem BioAssay AID1621 (Southern Research Specialized Biocontainment Screening …, 2009)
Screen size: about 290,000 compounds; about 60 (0.02%) were called active. Not shown: some 1% with an inconclusive outcome. How the calls were made is not given here. Not all results are given here. Potency and affinity values are given separately.

assay: West Nile virus antiviral activity, cell-based, CPE readout (AID 1621); conditions: West Nile virus-infected cells, at 10 µM, stronger effect = higher value

CPE inhibition, inactive:
O=C(COc1ccc(S(=O)(=O)N2CCc3ccccc32)cc1Cl)NCc1ccccn1 -0.17%
CCOc1ccc(NC(=O)C(C)O)c(NS(=O)(=O)c2ccc(CCNC(C)=O)cc2)c1 (configuration not stated) -0.27%
O=C(CNS(=O)(=O)c1ccccc1)OCC(=O)c1ccc(Br)cc1 -0.68%
CCOC(=O)C1C(=O)CC(C)(O)C(C(=O)OCC)C1c1ccc(NC(C)=O)cc1 (configuration not stated) 0%
O=C1CSC(c2cn(-c3ccccc3)nc2-c2ccccc2)N1Cc1ccco1 (configuration not stated) -0.03%
O=C(NC1CCS(=O)(=O)C1)c1sc2ccccc2c1Cl (configuration not stated) 1.04%
CCCC1CCC(C(=O)Nn2cnc3ccccc3c2=O)CC1 (configuration not stated) 0.33%
Cc1[nH]c(=O)c(C#N)c(C)c1CCC(=O)NCc1ccc(Cl)cc1 0.96%
Cc1nc(Cl)sc1C(=O)NC(C)c1ccc(Cl)cc1 (configuration not stated) -0.9%
O=C1CN(C(=O)c2ccc(Cl)nc2)c2ccccc2N1 0.17%
CC(C)(C)c1ccc(NC(=O)CSc2nnc(-c3n[nH]c4ccccc34)o2)cc1 0.07%
Cc1cc(C)c2nc(N3CCCC(C(=O)NCCN4CCOCC4)C3)sc2c1 (configuration not stated) -0.73%
Cc1cc(C)c2nc(N3CCCC(C(=O)NCCCN4CCOCC4)C3)sc2c1 (configuration not stated) -0.13%
COC(=O)c1ccccc1NC(=S)N(Cc1ccc2c(c1)OCO2)Cc1cc2cc(C)ccc2[nH]c1=O 0.29%
Cc1[nH]c(C(=O)O)c(C)c1C(=O)OC(C)C 0.13%
CC(C(=O)NC(C)(C)C)N1C(=O)c2cccc3cccc(c23)C1=O (configuration not stated) -0.58%
CN(C)CCNC(=O)c1c(NC(=O)c2ccccc2)sc2c1CCCC2 2.53%
NCCNC(=O)c1c(NC(=O)c2ccccc2)sc2c1CCCC2 -0.62%
CCc1cccc(NC(=O)C2CCCN2S(=O)(=O)c2cccc3cccnc23)c1 (configuration not stated) -0.25%
O=C(NC1CC1)c1cc2c(s1)-c1ccccc1OC2 1.08%
Cc1cccc2c1-c1sc(C(=O)NCCCN3CCc4ccccc4C3)cc1CO2 -0.65%
O=C(NCc1cccs1)c1cc2c(s1)-c1ccccc1OC2 0.12%
Cc1cccc2c1-c1sc(C(=O)NCCCN3CCCC(C)C3)cc1CO2 (configuration not stated) -0.27%
Cc1cccc2c1-c1sc(C(=O)NCCCN3CCC(C)CC3)cc1CO2 1.03%
CCN1CCN(CCCNC(=O)c2cc3c(s2)-c2ccccc2OC3)CC1 35.2%
CCCN1CCN(CCCNC(=O)c2cc3c(s2)-c2c(C)cccc2OC3)CC1 -0.21%
O=C(NCCCN1CCOCC1)c1cc2c(s1)-c1ccccc1OC2 0.21%
CC1(C)SC2c3ccccc3C(=O)N2[C@@H]1C(=O)O (some centres not stated) 1.57%
COc1ccc(C2/C=C\CN(C(=O)OCc3ccccc3)CC(=O)N2Cc2ccc(F)cc2)cc1 (configuration not stated) -0.53%
O=c1c2ccccc2cnn1Cc1cccc(Br)c1 0%
COc1ccc(-c2noc(N3CCCC(C(=O)Nc4cc(F)ccc4F)C3)n2)cc1 (configuration not stated) -0.21%
CCSc1nnc(Nc2ccccc2)s1 0.4%
C/C(=N\NC(=O)c1nn(C)c(C)c1Br)c1ccc(NC(=O)c2ccc(C)s2)cc1 -0.9%
Cc1ccc(S(=O)(=O)NC(C)CCc2ccccc2)cc1 (configuration not stated) -1.02%
COc1cc2ccccc2cc1C(=O)NC(=S)Nc1nnn(C)n1 0.33%
Cc1sc(/C=C2\C(=O)ON=C2c2ccccc2)cc1Br 0.35%
CC(C)NC(=O)c1ccc(-c2ccc(Cl)c(C(F)(F)F)c2)o1 -0.86%
CCOC(=O)C1C(c2cccs2)NC(=O)N(C)C1(O)C(F)(F)F (configuration not stated) -0.41%
CCCCNC(=O)c1onc(CSc2cc(C)cc(C)c2)c1C(=O)NCCCC -0.6%
COCCNC(=O)c1onc(CSc2cc(C)cc(C)c2)c1C(=O)NCCOC 0.39%
O=C(CC(=O)Nc1ccccc1C(=O)O)NNC(=O)Cc1ccccc1 -0.29%
O=C(CCCl)N1CCN(c2nc(-c3ccccc3)cs2)CC1 1.96%
CN(C)C(=O)N1CCN(c2nc(-c3ccccc3)cs2)CC1 -0.36%
CCCNc1c(NC(=O)c2cccs2)c(=O)oc2ccccc12 -0.26%
Cc1ccc(NC(=O)C(C)N2C(=O)c3ccccc3C2=O)cc1C (configuration not stated) 0.2%
CCOC(=O)CN1C(=O)N[C@@H](c2cccc(C(F)(F)F)c2)[C@H](C(C)=O)[C@H]1C -0.43%
CCN(CC)CCC(c1cc(OC)c(OC)c(OC)c1)c1c(OC)cc(OC)c2c(C)cc(=O)oc12 (configuration not stated) -0.13%
CCN(CC)CCC(c1ccc(N(C)C)cc1)c1c(OC)cc(OC)c2c(-c3ccccc3)cc(=O)oc12 (configuration not stated) -0.46%
CONC(=O)Nc1ccccc1[N+](=O)[O-] 0.1%
CCOC(=O)c1[nH]c2ccccc2c1NC(=O)C(C)(C)C 0.96%
CCCC(=O)Nc1c(C(=O)OCC)[nH]c2ccccc12 0%
Cc1ccc(Sc2c(C)nn(C(=O)c3cccc(S(=O)(=O)N4CCOCC4)c3)c2C)cc1 0.04%
O=C(Nc1ccc(S(=O)(=O)Nc2nccs2)cc1)c1ccc(=O)[nH]c1 -0.06%
CCOc1ccc(NC(=O)c2c(NC(=O)CN3CCCC3)sc3c2CCC3)cc1 -0.99%
CN1CCN(CC(=O)Nc2sc3c(c2C(=O)Nc2ccccc2)CCCC3)CC1 1.23%
CCOC(=O)c1c(N)c2cc([N+](=O)[O-])ccc2n1C 0.7%
COCC(C)n1c(SCc2cc(C(=O)OC)c(C)o2)nc2ccccc2c1=O (configuration not stated) -0.56%
CC(=O)c1ccc(N2CCN(c3ccc(S(=O)(=O)NCCCN(C)C)cc3[N+](=O)[O-])CC2)cc1 -2.19%
CC(=O)c1ccc(N2CCN(c3ccc(S(=O)(=O)NCCN(C)C)cc3[N+](=O)[O-])CC2)cc1 -0.21%
COCCn1nnnc1C(c1cccs1)N1CCN2CCCC2C1 (configuration not stated) 0.23%
CCOC(=O)c1c(NC(=O)CSc2cccc[n+]2[O-])sc(C(=O)Nc2ccccc2)c1C -0.77%
CCOC(=O)c1c(N)sc(C(=O)Nc2ccccc2)c1C -0.25%
Cc1cnc(NC(=O)Cc2cccs2)s1 0.29%
COc1ccc(C2c3sc(=O)[nH]c3SC3C4CCC(C4)C23)cc1OC (configuration not stated) 0.48%
CCc1cc(C(=O)N2CCc3c([nH]c4ccccc34)C2c2ccc(OC)cc2F)no1 (configuration not stated) 19.3%
O=C(c1cc2ncccn2n1)N1CCc2c([nH]c3ccccc23)C1c1ccccc1F (configuration not stated) 2.67%
C=CCn1c(SCC(=O)NNC(=O)Nc2ccc(C)cc2)nnc1-c1ccccc1 0.45%
c1ccc2c(c1)CN1CCCC1=N2 0.51%
O=C1CN2C(=Nc3ccc(Br)cc3C2c2ccccc2)CCN1 (configuration not stated) -0.54%
CCN1CCc2nc3ccccc3c(C(=O)Nc3ccc(F)cc3)c2C1 -0.07%
Cc1ccc(OCC(O)Cn2c(N3CCCCC3)nc3c2c(=O)[nH]c(=O)n3C)cc1C (configuration not stated) -0.27%
CCOC(=O)NN1C(=O)c2ccccc2NC1c1ccccn1 (configuration not stated) 0.09%
O=C(Nc1ccccc1N1CCCC1)c1ccccc1Cl -1.13%
Cc1ccccc1/C=N/N1C(=O)CSC1=S 0.91%
Cc1ccc2[nH]c(=O)c(CN(CCCN(C)C)C(=O)Nc3cccc(Cl)c3)cc2c1 -1.48%
Cc1ccc2cc(CN(CCN(C)C)C(=O)Nc3ccc(Cl)cc3)c(=O)[nH]c2c1 2.9%
NC(=O)c1ccc(NC(=O)CSc2nnc(-c3cccnc3)n2Cc2ccco2)cc1 -0.08%
c1ccc(COC2CCCN(Cc3nc(Cc4ccccc4)no3)C2)cc1 (configuration not stated) -1.71%
CC(=O)Oc1ccc2occ(-c3ccccc3)c2c1 -0.4%
CCN(CC)S(=O)(=O)c1ccc(C(=O)O)cc1 0.13%
CCN(CC)S(=O)(=O)c1ccc(NC(=O)c2cc(-c3ccccc3)nc3ccccc23)cc1 -0.41%
CCOC(=O)C1(Cc2ccccc2C(F)(F)F)CCN(C2CCN(C(C)=O)CC2)CC1 -1.08%
CCOC(=O)C1(Cc2ccccc2C(F)(F)F)CCN(C2CCCC2)CC1 -0.59%
CC1CCC2C(=O)N(c3cccc(C(=O)Nc4ccccc4Cl)c3)C(=O)C2C1 (configuration not stated) 0.29%
Cc1ccc(S(=O)(=O)c2nc(-c3cccs3)oc2SCC(N)=O)cc1 2.11%
Cc1c(NC(=O)COC(=O)c2cc(-c3cccc4ccccc34)nc3ccccc23)c(=O)n(-c2ccccc2)n1C -0.96%
COc1ccc2cc(-c3cc(C(=O)OCC(=O)Nc4c(C)n(C)n(-c5ccccc5)c4=O)c4ccccc4n3)ccc2c1 -0.17%
COc1ccc(NS(=O)(=O)c2ccc(O)c(NC(=O)c3ccc(S(=O)(=O)N4CCCCCC4)cc3)c2)cc1 2.03%
COc1ccc(/C(N)=N/OC(=O)c2ccc(Br)o2)cc1 0%
CCn1c(SCC(=O)C(C)(C)C)nnc1-c1cccnc1 -0.07%
CCN(CCN(C)C)C(=O)C1CCN(S(=O)(=O)c2c(C)noc2/C=C/c2ccccc2F)CC1 0.04%
CNC(=O)C1CCN(S(=O)(=O)c2c(C)noc2/C=C/c2ccccc2F)CC1 -1%
